Values without a mark were called inactive. Results filed as inconclusive are left out. Activity calls are given as the source filed them. Unless noted, the call rests on the fitted dose curve; in most records, active means well fitted curve in either direction with a large enough effect (not every such curve was filed as active); inconclusive means small, poorly fitted or top-dose-only effect, or another doubt; inactive means flat fitted curve, though single readings scatter.

For assay [1], the target named is Lysosomal acid glucosylceramidase (Homo sapiens) (UniProt P04062). The experiment in a line: Glucocerebrosidase-p2 (AID 348; in the data active means potency below about 10 µM; further: potency means the concentration at half of the fitted maximal effect). The conditions noted are these: purified GBA, blue fluorogenic substrate, 40 min. The method in brief:
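Compounds titrated from 0.6 nM upwards against 0.2 nM enzyme in pH 5.9 citric acid/KH2PO4, taurocholate, tween-20; blue fluorogenic substrate 80 uM, 40 min room temperature, stopped and read Ex 365/Em 440 for AC50.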

The nature of assay [2]: AP1 Signaling Pathway (AID 357).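 Further: ME-180 reporter cells stimulated with EGF at its EC50 level; on the % scale 0 is the no-effect control and ±100 the full control effect.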 The conditions noted are these: ME-180 AP-1-bla reporter, EGF-induced, beta-lactamase ratio, 5 h; at 7.69 µM (top of the series) unless noted. The method in brief: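 First, ME-180 AP-1-bla cells were cultured overnight at 37 °C in low-serum Opti-MEM. Next, titrated compounds with EC50 EGF were incubated 5 hours. Finally, CCF4 was added for 2.5 hours and the 460/530 nm ratio recorded.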

Assay [3] addresses Cytochrome P450 1A2 (Homo sapiens) (UniProt P05177). The experiment in a line: p450-cyp1a2 (AID 410; calls by dose curve; further: potency means the concentration at half of the fitted maximal effect;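 on activity change, negative = inhibition: -100% = full effect of reference inhibitor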). Conditions: recombinant CYP1A2, luciferin-ME demethylation, luminescence; series mostly up to 11.4 µM. The method in brief: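 Human CYP1A2 (20nM) demethylated Luciferin-ME at its Km (100uM) in 100mM KPO4. After 10 min compound preincubation, NADPH regeneration ran the reaction 60 min at room temperature. Luciferin was read by luminescence, normalized to 57 uM furafylline.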

Assay [4] is described as follows: NFAT Signaling Pathway (AID 444).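 Further: carbachol stimulus at about its EC50 of 1 µM final; on the % scale 0 is the no-effect control and ±100 the full control effect.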 The conditions noted are these: Jurkat NFAT-bla M1, carbachol, beta-lactamase ratio, 5 h; at 7.69 µM (top of the series) unless noted. The method in brief: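 Read-out: CCF4 FRET ratio (460 nm/530 nm) after 1 h RT dye loading, used for %activity and AC50 from titration series. Cells: Jurkat NFAT-β-lactamase/M1 line, treated with compound plus 1 uM carbachol for 5 h, 37 °C.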

Assay [5] in a line: Stat Signaling Pathway (AID 446).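 Further: ME-180 cervical cancer cells given 40 pM IL-6 alongside compound; SIE-controlled beta-lactamase reporter measured as 460/530 nm FRET emission ratio; on the % scale 0 is the no-effect control and ±100 the full control effect.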 The conditions noted are these: ME-180 (cervical carcinoma) SIE beta-lactamase reporter, IL-6 stimulated, 5 h; at 7.69 µM (top of the series) unless noted. The method in brief:
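IL-6/STAT signaling read in ME-180 cells via an SIE beta-lactamase reporter. Stimulus was 40 pM IL-6 (its AC50) for 5 hrs, so both activation and inhibition register.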

Assay [6] addresses Glucocorticoid receptor (Homo sapiens) (UniProt P04150). The experiment in a line: GR-GFP Redistribution (AID 450;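 active means compounds whose dose series gives a full or clear partial fitted curve of increased nuclear translocation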; further: potency means the concentration at half of the fitted maximal effect). The conditions noted are these: U2OS GR-GFP nuclear translocation, laser cytometry, 2 h.
Assay [7] shares this target. Briefly: GR-EFC Redistribution (AID 451; calls by dose curve; further: potency means the concentration at half of the fitted maximal effect). The conditions noted are these: CHO-K1 GR-EFC translocation, beta-gal luminescence, 2 h. In a few lines:
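Translocation of GR-ED fusion to nuclear EA restores b-gal, read by luminescence after 1 h room-temperature detection. Engineered CHO-K1 biosensor cells, 1,000/well, exposed 2 h at 37 C to titrations up to 46 uM final.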

Assay [8] concerns the target Mitogen-activated protein kinase 10 (Mus musculus) (UniProt Q61831). The experiment in a line: JNK3 AlphaScreen Assay (AID 530).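 Further: kinase came from lysate of stimulated human HepG2 cells; signal reports phosphorylation of biotinylated GST-cJun 1-79 at Ser73 with 10 µM ATP; on the % scale 0 is the no-effect control and ±100 the full control effect.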 Conditions: JNK3 lysate, c-Jun phosphorylation; series mostly up to 11.4 µM. In a few lines: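 Room-temperature AlphaScreen kinase assay; pre-activated HepG2 lysate as JNK3 source, biotin-GST-cJun(1-79) substrate, 10 uM ATP, compound 15 min preincubation.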

The target of assay [9] is 3',5'-cyclic-AMP phosphodiesterase 4B (Homo sapiens) (UniProt Q07343). The experiment in a line: qHTS Assay for Inhibitors of PDE-IV (AID 607; active means well fitted activation curve with a large enough effect in the main read-out, with a control signal flat, not every such curve was filed as active; further: % of control where 0% means no effect). Conditions: HEK293 ACTOne CNG channel cells, membrane potential fluorescence; series mostly up to 22.9 µM. The method in brief:
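Live HEK293 cells with a modified cyclic nucleotide-gated (CNG) channel report intracellular cAMP via membrane-potential dye fluorescence (ex 535/em 590 nm). Endogenous PDE-IV was targeted. Compounds were tested at up to 22.9 uM final; RO 20-1724 100 uM served as control.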

Chain of Cytochrome P450 1A2 (Homo sapiens) (P05177 whole entry, looked up): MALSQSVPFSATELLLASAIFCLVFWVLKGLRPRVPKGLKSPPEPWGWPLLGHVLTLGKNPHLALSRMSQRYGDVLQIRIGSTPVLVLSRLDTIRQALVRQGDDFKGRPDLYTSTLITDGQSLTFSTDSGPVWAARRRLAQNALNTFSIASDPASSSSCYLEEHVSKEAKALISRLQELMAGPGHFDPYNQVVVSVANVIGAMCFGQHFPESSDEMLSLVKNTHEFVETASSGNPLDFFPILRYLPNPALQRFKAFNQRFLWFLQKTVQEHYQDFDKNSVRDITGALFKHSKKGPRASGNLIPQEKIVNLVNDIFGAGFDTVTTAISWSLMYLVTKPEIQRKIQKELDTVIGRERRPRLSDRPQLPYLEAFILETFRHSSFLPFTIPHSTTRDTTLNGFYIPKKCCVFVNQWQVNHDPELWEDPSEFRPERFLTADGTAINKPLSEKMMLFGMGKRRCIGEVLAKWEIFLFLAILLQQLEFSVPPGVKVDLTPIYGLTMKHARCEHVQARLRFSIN
Chain of Glucocorticoid receptor (Homo sapiens) (P04150 whole entry, looked up): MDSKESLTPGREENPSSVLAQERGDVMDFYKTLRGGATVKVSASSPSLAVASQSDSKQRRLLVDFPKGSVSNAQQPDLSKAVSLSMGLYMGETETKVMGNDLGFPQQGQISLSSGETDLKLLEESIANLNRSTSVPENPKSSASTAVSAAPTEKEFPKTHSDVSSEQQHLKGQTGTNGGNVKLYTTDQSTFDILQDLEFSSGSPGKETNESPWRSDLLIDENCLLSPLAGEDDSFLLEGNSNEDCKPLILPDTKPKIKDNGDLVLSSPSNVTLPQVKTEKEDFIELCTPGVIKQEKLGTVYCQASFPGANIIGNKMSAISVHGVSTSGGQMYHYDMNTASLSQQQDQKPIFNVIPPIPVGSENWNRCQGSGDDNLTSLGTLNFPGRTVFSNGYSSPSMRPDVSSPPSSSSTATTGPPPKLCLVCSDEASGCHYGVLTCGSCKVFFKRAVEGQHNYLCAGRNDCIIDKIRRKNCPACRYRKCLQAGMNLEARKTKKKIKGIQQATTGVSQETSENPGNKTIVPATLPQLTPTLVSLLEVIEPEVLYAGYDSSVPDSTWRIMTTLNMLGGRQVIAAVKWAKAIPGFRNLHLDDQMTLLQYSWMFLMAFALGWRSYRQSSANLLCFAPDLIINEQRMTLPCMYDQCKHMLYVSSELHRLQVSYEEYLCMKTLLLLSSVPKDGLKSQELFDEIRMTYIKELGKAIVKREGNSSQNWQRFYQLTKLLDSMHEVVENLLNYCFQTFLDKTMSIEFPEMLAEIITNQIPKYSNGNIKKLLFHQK
Chain of 3',5'-cyclic-AMP phosphodiesterase 4B (Homo sapiens) (Q07343 whole entry, looked up): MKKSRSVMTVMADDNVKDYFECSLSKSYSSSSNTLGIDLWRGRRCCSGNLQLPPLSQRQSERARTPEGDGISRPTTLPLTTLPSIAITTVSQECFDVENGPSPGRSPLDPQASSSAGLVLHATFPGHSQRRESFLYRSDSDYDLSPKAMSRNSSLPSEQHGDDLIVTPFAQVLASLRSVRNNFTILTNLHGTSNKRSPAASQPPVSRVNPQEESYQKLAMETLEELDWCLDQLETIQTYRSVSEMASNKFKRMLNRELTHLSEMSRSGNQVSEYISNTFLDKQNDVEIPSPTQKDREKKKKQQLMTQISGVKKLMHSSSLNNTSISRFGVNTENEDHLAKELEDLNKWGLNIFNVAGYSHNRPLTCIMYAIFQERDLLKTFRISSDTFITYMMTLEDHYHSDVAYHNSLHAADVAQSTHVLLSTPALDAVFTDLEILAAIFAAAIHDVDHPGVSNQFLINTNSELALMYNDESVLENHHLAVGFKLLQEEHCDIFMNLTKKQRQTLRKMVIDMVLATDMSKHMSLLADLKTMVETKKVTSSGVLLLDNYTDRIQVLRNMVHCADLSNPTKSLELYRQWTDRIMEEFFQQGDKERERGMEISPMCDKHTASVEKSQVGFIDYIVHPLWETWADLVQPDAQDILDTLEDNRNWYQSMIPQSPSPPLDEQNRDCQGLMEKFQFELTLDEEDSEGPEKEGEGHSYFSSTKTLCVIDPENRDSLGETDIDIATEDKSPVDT
Chain of Lysosomal acid glucosylceramidase (Homo sapiens) (P04062 whole entry, looked up): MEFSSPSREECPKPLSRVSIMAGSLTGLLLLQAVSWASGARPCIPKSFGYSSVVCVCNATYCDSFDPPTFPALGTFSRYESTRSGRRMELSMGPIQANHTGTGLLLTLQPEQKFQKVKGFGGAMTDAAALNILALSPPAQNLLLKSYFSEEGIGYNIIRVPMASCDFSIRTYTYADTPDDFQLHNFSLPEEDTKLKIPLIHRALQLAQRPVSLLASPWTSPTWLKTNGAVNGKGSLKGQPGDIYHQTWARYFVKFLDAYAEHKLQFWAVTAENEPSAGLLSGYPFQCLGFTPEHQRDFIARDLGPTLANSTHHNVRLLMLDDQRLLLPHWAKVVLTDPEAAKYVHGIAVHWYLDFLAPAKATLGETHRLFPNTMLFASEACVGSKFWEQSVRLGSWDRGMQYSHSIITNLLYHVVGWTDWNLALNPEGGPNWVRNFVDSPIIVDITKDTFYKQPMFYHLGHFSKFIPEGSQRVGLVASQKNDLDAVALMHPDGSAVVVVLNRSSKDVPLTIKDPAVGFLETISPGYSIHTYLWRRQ

With `O=C(CCN1CCOCC1)Nc1ccc(F)cc1F`, the Potency is greater than 11.4 µM in [1], greater than 46 µM in assay [6] and greater than 9.22 µM in assay [7]. In addition, the activity change, negative = inhibition is -2.63% in [2] and 13.2% in [4]. The Potency result in assay [3], in [8] and in assay [9] was “inactive” throughout. The activity, negative = inhibition in assay [5] was 8.47%.
As for `C[N+]1(C)CCc2cc(O)c(O)cc2[C@H]1Cc1ccc(O)c(O)c1`, the results for the Potency in assay [1], in assay [6] and in assay [7] were greater than 11.4 µM, greater than 46 µM and greater than 9.22 µM, respectively. In addition, the figures for the activity change, negative = inhibition in assay [2], in assay [3] and in [4] were -2.63%, -12.1% [at 2.29 µM] and -9.29%, respectively. Besides, in [5], the activity, negative = inhibition was 6.76%. The Potency entry in [8] and in assay [9] was “inactive” each time.
As for `Cc1n[nH]c2ccccc2c1=O`, the Potency in assay [1] was greater than 11.4 µM; in [3], 0.398 µM (active); in assay [6], greater than 46 µM; in [7], greater than 9.22 µM. Besides, the activity change, negative = inhibition is -6.55% in assay [2] and -1.3% in assay [4]. The activity, negative = inhibition in assay [5] was 10.2%. The Potency result in assay [8] and in [9] was “inactive” each time.
`CCCCn1cnc2c(SC)ncnc21`: the Potency in [1] is greater than 11.4 µM; in assay [3], 3.16 µM (active); in assay [6] it was greater than 46 µM; in assay [7] it was greater than 9.22 µM. For the same compound, the values for the activity change, negative = inhibition in assay [2] and in assay [4] were -0.746% and 5.83%, respectively. The activity, negative = inhibition in assay [5] was 8.32%. Also, the Potency result in [8] and in assay [9] was “inactive” throughout.
As to `Nc1nc(-c2cccnc2)cc(-c2cc(-c3cccnc3)nc(N)n2)n1`, the Potency is greater than 11.4 µM in [1], greater than 46 µM in assay [6] and greater than 9.22 µM in assay [7]. Also, the activity change, negative = inhibition in assay [2] was 16.4%; in assay [3], -15.9% [at 2.29 µM]; in assay [4] it was 12.8%. In assay [5], the activity, negative = inhibition was 1.62%. Moreover, the Potency entry in [8] and in assay [9] was “inactive” each time.
For the compound `CN(C)CCn1c(CO)nc2c1c(=O)n(C)c(=O)n2C`, the Potency in [1] was greater than 11.4 µM; in assay [6], greater than 46 µM; in [7], greater than 9.22 µM. Also, the figures for the activity change, negative = inhibition in assay [2] and in assay [4] were 1.13% and 1.85%, respectively. In addition, the Potency result in assay [3], in assay [8] and in assay [9] was “inactive” in each case. In assay [5], the activity, negative = inhibition is 6.5%.
For the compound `O=C1Nc2ccccc2C1=Nc1ccc(S(=O)(=O)Nc2nccs2)cc1`, the Potency in assay [1] is greater than 11.4 µM; in assay [6], greater than 46 µM; in assay [7], greater than 9.22 µM. The activity change, negative = inhibition in assay [2] was -7.86%; in assay [4], 12.8%. Besides, the Potency result in [3], in [8] and in [9] was “inactive” throughout. For the same compound, in assay [5], the activity, negative = inhibition is -9.11%.

These data come from PubChem BioAssay (NCATS).
